# Assay results published in PubChem BioAssay AID602141 (Sanford-Burnham Center for Chemical Genomics, 2011).
# In all, about 360,000 compounds went through this assay and about 1,300 (0.36%) were called active.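 Rule for the calls: active = corrected activity change at or below -50% at 5 µM; inactive = the rest.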 This excerpt belongs to a sample that is enriched for actives.
# Assay: cytotoxicity in KKLEB CF airway cells, primary screen, cytotoxicity control for CF NF-kB inhibitor project, cell-based, uHTS, fluorescence assay plates (AID 602141)
# Settings: KKLEB CF airway cells viability, ATPlite luminescence, overnight; at 5 µM; active compounds read low; cells stimulated with P. aeruginosa culture filtrate
row,SMILES,activity change (cytotoxicity)
1,CN(C)c1ccc(C(=S)N2CCN(C(=S)Nc3ccc(Cl)cc3)CC2)cc1,5.1% (inactive)
2,CCn1cc(NC(=O)Nc2ccc(OC)c(OC)c2)c(C(N)=O)n1,-3.5% (inactive)
3,COC(=O)C1=C(NC(=O)C(C)(C)C)CCS1,2.3% (inactive)
4,Cc1cccc(CS(=O)(=O)c2ncc(Cl)c(C(=O)Nc3ccc(F)cc3)n2)c1,-15.9% (inactive)
5,Oc1cccc2ccc(/C=C/c3ccc(Br)s3)nc12,-93.8% (active)
6,CCOC(=O)C1(Cc2cccc(OC)c2)CCN(Cc2csc(C(C)=O)c2)CC1,-6% (inactive)
7,CC(=O)N(CN1C(=O)C2CC=CCC2C1=O)c1cccc(Cl)c1 (stereo unspecified),8.7% (inactive)
8,O=C(CCl)N(Cc1cccc([N+](=O)[O-])c1)c1cccc(Cl)c1,-96.2% (active)
9,Cc1ccccc1C(CC(=O)c1cccs1)C(C#N)C#N (stereo unspecified),-51.2% (active)
10,O=C(NC1=CC(=O)c2ccccc2C1=O)c1ccccc1,-97.9% (active)
11,CS/C(=C\[N+](=O)[O-])Nc1ccc(C)cc1,-4.4% (inactive)
12,O=C(Nc1cccc2ccccc12)NC1CC1,1% (inactive)
13,COc1ccc([C@H]2CC(=O)C=C(/C=C/c3ccccc3)C2)cc1,9.7% (inactive)
14,Cc1cc(NC(=O)CSc2nc(C(C)C)nc3sc4c(c23)CCC(C)C4)no1 (stereo unspecified),-1.3% (inactive)
15,CC(=O)c1cc(NC(=O)c2ccccc2)c(=O)oc1/C=C/N(C)C,-6.9% (inactive)
16,Cc1c(NC(=O)Nc2cccc([N+](=O)[O-])c2)c(=O)n(-c2ccccc2)n1C,0% (inactive)
17,O=C(Nc1cccc(C(=O)NC2CC2)c1)c1ccc(F)c(S(=O)(=O)N2CCOCC2)c1,-2.3% (inactive)
18,COC(=O)c1ccc(CNC(=O)C2CCC(=O)N(Cc3ccccn3)C2)cc1 (stereo unspecified),-4.5% (inactive)
19,COc1ccc(CC(=O)Nc2ccc(-c3nnc(-c4ccc(C)cc4)o3)cc2)cc1,-56.3% (active)
20,Fc1ccc(OCc2nn3c(Cn4nnc5ccccc54)nnc3s2)cc1,-11.4% (inactive)
21,CC(C)CCOc1ccc(C(=O)C[N+]2(C)CCOCC2)cc1,1.8% (inactive)
22,O=S(=O)(Nc1ccccc1N1CCOCC1)c1ccc(Cl)s1,1.7% (inactive)
23,O=C(CCN1C(=O)[C@@H]2Cc3ccccc3CN2C1=O)NCc1ccccc1,-2.4% (inactive)
24,Cc1ccc(C=O)c([B-](F)(F)F)c1,7.5% (inactive)
25,Cn1ccnc1-c1nnn(-c2ccc(F)cc2)n1,-12.5% (inactive)
26,O=C(CC(O)(C(F)(F)F)C(F)(F)F)Nc1ccc(Cl)c(Cl)c1,-59% (active)
